Shown are actives, neighbours in structure and some others; about 2.7% of the full set was active somewhere.
TMEM16A act: activates or potentiates the mouse TMEM16A chloride channel; Q8BHY3; HEK293 TMEM16A/YFP-H148Q/I152L, iodide quench fluorescence; active compounds read low; B-score at 10 µM; 340,000 tested, 0.3% active;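 active = fluorescence-ratio B-score plate-corrected deviation score at least 3 library SD below zero, with starting fluorescence score within 5 deviations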;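 note: channel opened by trigger with iodide after compound preincubation; score built on the fluorescence ratio of max minus min over baseline; more negative score means more quench and so TMEM16A activation or potentiation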
CHT block: human CHT choline transport inhibition; 310,000 tested, 0.86% active; B-score at 10 µM; CHT-expressing cells, membrane potential dye, choline response; active compounds read low; Q9GZV3;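 active = B-score over 3 SD under the library average, and starting fluorescence ratio not unusually high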;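 note: choline stimulus applied at its EC90 after an EC20 pre-addition; B-score computed on integrated fluorescence ratio after choline addition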
Target sequence (Q9GZV3 whole entry, looked up): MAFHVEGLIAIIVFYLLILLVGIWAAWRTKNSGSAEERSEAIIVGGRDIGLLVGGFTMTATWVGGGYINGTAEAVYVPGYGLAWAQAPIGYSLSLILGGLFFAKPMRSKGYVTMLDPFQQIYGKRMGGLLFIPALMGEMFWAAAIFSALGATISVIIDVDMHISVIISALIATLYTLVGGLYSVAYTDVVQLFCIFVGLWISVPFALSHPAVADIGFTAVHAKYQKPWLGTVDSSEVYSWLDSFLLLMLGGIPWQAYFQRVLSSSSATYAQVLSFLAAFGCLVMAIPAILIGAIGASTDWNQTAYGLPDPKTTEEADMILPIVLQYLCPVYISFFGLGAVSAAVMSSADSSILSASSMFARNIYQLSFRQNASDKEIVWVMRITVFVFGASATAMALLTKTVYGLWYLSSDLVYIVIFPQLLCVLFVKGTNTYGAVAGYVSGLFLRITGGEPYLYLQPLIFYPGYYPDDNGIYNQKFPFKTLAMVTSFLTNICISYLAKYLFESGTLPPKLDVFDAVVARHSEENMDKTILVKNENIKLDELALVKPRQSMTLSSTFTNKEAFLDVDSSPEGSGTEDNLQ
IDE cell activ: IDE (human) activation, cell-based; P14735; HEK cells, FAbeta-B cleavage, fluorescence polarization; 0% vehicle, 100% cell-free pure enzyme wells; activation, % at 5.96 µM; 340,000 tested, 0.073% active;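 active = activation above the mean of all tested compounds plus 3 SD, set per screening campaign, cut at about 17% in these data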
CHT allo act: allosteric activators of human choline transporter CHT; Q9GZV3; CHT-expressing cells, membrane potential dye, choline EC20; active compounds read high; LV-AA mutant CHT in HEK293 cells; B-score at 10 µM; 310,000 tested, 0.49% active; AID 488977;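 active = initial fluorescence not abnormally high and integrated response B-score, plate-corrected, over 3 SD above library mean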
ANO1 block: mouse TMEM16A channel inhibition, primary screen. 310,000 tested, 1.2% active. AID 588511. normalized B-score (activity score, 25-100; higher = stronger inhibition) at 10 µM. HEK293 TMEM16A/YFP iodide influx fluorescence, ionomycin;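 active = ratio plate-corrected score three or more library SD toward inhibition, starting fluorescence score within five deviations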;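 note: score derived from kinetic fluorescence span divided by baseline fluorescence per well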
IDE inh: inhibits human insulin-degrading enzyme in HEK cells; P14735; FAbetaB cleavage, fluorescence polarization; inhibition, % at 5.59 µM; 320,000 tested, 0.41% active; AID 434962;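 active = percent inhibition above the average of all tested compounds plus 3 SD, set per screening campaign, cut at about 16% in these data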;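 note: IDE supplied by intact live HEK cells; FP after avidin binding of uncleaved biotin substrate so inhibition keeps polarization high; 0% = DMSO wells and 100% = 60 µM reference IDE inhibitor Ii1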
An asterisk follows results filed as active; i = inactive; x = no result shown.

SMILES | TMEM16A act | CHT block | IDE cell activ | CHT allo act | ANO1 block | IDE inh
CCCCN(C(=O)C1CSC2(C)CCC(=O)N12)c1c(N)n(CC(C)C)c(=O)[nH]c1=O (configuration not stated) | i | x | 6 | x | x | 0
CSCCC(NC(=O)c1ccco1)C(=O)NNC(=O)c1n[nH]c(=O)c2ccccc12 (configuration not stated) | i | x | 5 | x | x | 0
O=C(NCc1ccccn1)c1coc(=O)c(Br)c1 | i | i | 9 | i | 100* | 1
CN1CCN(S(=O)(=O)c2cccc(C(=O)NC3CCCC3)c2)CC1 | i | i | 4 | i | i | 0
COc1ccc2c(c1)CCC1C2CCC2(C)C(O)C(=O)CC12 (configuration not stated) | i | x | 4 | x | x | x
Cc1ccc(S(=O)(=O)N2CCC(=O)N(C(COCc3ccc(C(F)(F)F)cc3)Cc3ccccc3)CC2)cc1 (configuration not stated) | -34* | i | 3 | i | i | 1
O=C1Nc2c(Cl)cc(Cl)cc2C1=O | i | x | -4 | x | x | x
CC(=O)Nc1cc(C(F)(F)F)ccc1Oc1cccc(Br)c1 | i | i | -2 | i | i | 0
O=C(c1ccccc1)N1N=C(C(F)(F)F)CC1(O)c1ccc(F)cc1 (configuration not stated) | i | i | 0 | i | 100* | -1
O=C(O)/C=C/C(=O)c1ccc2c(c1)CCc1ccccc1-2 | i | i | -5 | i | i | 5
O=C(COc1cccc2ccccc12)Nc1ccc(Cl)cc1C(=O)O | i | -7.3* | 6 | i | 100* | 3
Cc1ccc(S(=O)(=O)N2[C@@H](c3ccc(Cl)cc3)C(C(=O)O)=CC[C@H]2c2cccc(Cl)c2)cc1 | i | i | 4 | i | 100* | 0
CCOC(=O)C1(CCCc2ccccc2)CCN(C(=O)Cc2nonc2C)CC1 | -6.7* | i | 8 | i | i | 4
CC(C)C[C@@]12C(=O)N(c3cccc(Br)c3)C(=O)N1[C@H](c1ccc(F)cc1)[C@@H]1C(=O)N(C3CCCCC3)C(=O)[C@@H]12 | -7.6* | i | -8 | i | i | 1
COc1ccc(OC)c(CCNC(=O)CCC(=O)N2CCOc3ccc(C)cc32)c1 | i | i | 3 | i | i | 2
Cn1c(SCC(=O)NCC2CCCO2)nnc1-c1ccco1 (configuration not stated) | i | x | 5 | x | x | 1
C=CC[C@H](CC(=O)NCCO)C(=O)NC[C@@H](OC(=O)[C@@H](CC=C)CC(=O)OC(C)(C)C)c1ccccc1 | -18* | x | 1 | x | x | 2
C#CCOCCOCCOCCNc1nc(N2CCN(C(=O)CCCCCCCCCCNC(=O)Cn3cc(C[C@@H](C)O)nn3)CC2)nc(N2CCN(C(=O)CCCCCCCCCCNC(=O)[C@@H]([C@H](C)CC)n3cc(CCCCCN)nn3)CC2)n1 | i | i | 26* | i | 25* | 10
COc1ccc(S(=O)(=O)Nc2cccc3c2O[C@H](CN(C)Cc2ccncc2)[C@@H](C)CN([C@H](C)CO)C3=O)cc1 | i | x | 4 | x | x | 3
CCCc1cc(C(=O)Nc2ccc(C(=O)c3ccc(C)cc3)cc2)n(C)n1 | i | i | -5 | i | 100* | 1
CC(NCc1ccc(OCc2ccc(Cl)cc2)cc1)C(O)c1ccccc1 (configuration not stated) | i | i | 11 | i | i | -9
C=CCn1c(SCC(=O)c2ccc(O)c(O)c2)nnc1-c1cccc(Cl)c1 | i | x | 1 | x | x | -4
O=C(CSC1=NS(=O)(=O)c2cc(F)ccc2N1)Nc1cccc(F)c1 | i | i | -2 | i | i | 5
COc1ccc2c(c1OC)C(=O)OC2N1C(=O)CC[C@H]1C(=O)Nc1ccc(F)cc1F (some centres not stated) | i | i | -1 | i | i | -1
O=C(c1ccc2ccccc2c1)C1CCCN(C(=O)c2cnccn2)C1 (configuration not stated) | -4.6* | i | 7 | i | i | -1
SMILES | TMEM16A act | CHT block | IDE cell activ | CHT allo act | ANO1 block | IDE inh
CCOC(=O)c1cc([N+](=O)[O-])c([N+](=O)[O-])cc1NC(C)=O | i | -5.9* | -2 | i | i | -2
CN(C)Cc1c(O)ccc2occ(C(=O)c3ccccc3)c12 | i | i | -6 | i | 25* | -1
O=[N+]([O-])c1ccc(NC(=S)NCCc2ccccc2)cc1 | i | i | 3 | i | 100* | 0
Cc1ccc(S(=O)(=O)N2CCC(=O)N(C(COCc3cccc(C)c3)Cc3ccccc3)CC2)cc1 (configuration not stated) | -22* | i | 1 | i | i | -1
CCOc1ccc(S(=O)(=O)NC(C)(C)C)cc1-c1nc2c(C(C)(C)C)nn(C)c2c(=O)[nH]1 | -14* | i | -2 | i | i | 1
C=CCN1C(=O)C(CC(=O)Nc2ccc(OC)cc2)N(Cc2ccco2)C1=S (configuration not stated) | -6.8* | i | 1 | i | i | -4
O=C(Nc1ccccc1C(=O)N1CCN(c2cccc(Cl)c2)CC1)C1=CSCCO1 | -28* | i | 3 | i | i | 5
Cc1ccc(-c2nn(-c3ccc(F)cc3)cc2C(=O)N2CCN(C3CCS(=O)(=O)C3)CC2)cc1 (configuration not stated) | -37* | x | 3 | x | x | 0
Cc1cc(S(=O)(=O)Nc2nc(CN3CCOCC3)nc3sc4c(c23)CCC4)ccc1F | i | x | -8 | x | x | -3
COc1ccc(/C=N/NC(=O)c2ccc(-c3ccccc3)cc2)cc1O | i | i | -10 | i | i | 10
CN(C)c1ccc(/C=C/C(O)=C2/C(=O)N(C)C3(C)CC2c2ccccc2O3)cc1 (configuration not stated) | x | i | x | i | i | 42*
O=C1c2ccccc2C(=O)N1CCCc1cn(C[C@H]2CC[C@H](Cn3cc(CCCN4C(=O)c5ccccc5C4=O)nn3)O2)nn1 | x | x | 4 | x | x | x
COc1ccc(S(=O)(=O)Nc2ccc(F)c(F)c2)cc1Cl | i | -6.4* | 2 | i | i | 2
CCSC1=N/C(=C\C=C2/Oc3ccccc3N2CC)C(=O)S1 | i | i | -35 | i | i | 20*
Cc1cc(Oc2ccc(C#N)cc2)nc(N2CCOCC2)n1 | i | i | 28* | i | i | 3
O=c1oc2ccccc2c(Nc2ccccc2O)c1[N+](=O)[O-] | i | i | -2 | i | i | 2
CCOc1cc(/C=C2/SC(=S)N(Cc3ccccc3)C2=O)ccc1O | i | i | -75 | i | i | 83*
COc1ccc(S(=O)(=O)Nc2c(C(=O)O)[nH]c3ccccc23)cc1 | i | i | 7 | i | i | -4

Screening results deposited in PubChem by several laboratories.
